According to PubChem BioAssay (NCI):
About 79,000 compounds went through this panel and 15% of them were active in at least one assay; those are over-represented in the sample as a whole. Activity calls are given as the source filed them. Cut-off read from the data, not from the text of the source: active = growth inhibition above about 70%; inactive = the rest.

Tests used:
[1] = NCI Yeast Anticancer Drug Screen. Data for the mlh1 strain (AID 171);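 note: 0% = growth of vehicle-treated control cultures of the same strain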; settings: S. cerevisiae mlh1 strain growth inhibition, stronger effect = higher value
Procedure, shortened: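 Steps: expose the defined-mutant yeast strain to compound; expose a parallel culture to vehicle; measure growth; express compound effect as inhibition relative to the vehicle culture.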

[2] = NCI Yeast Anticancer Drug Screen. Data for the sgs1 strain (AID 173);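 note: 0% = growth of vehicle-only control cultures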; settings: S. cerevisiae sgs1 mutant, stronger effect = higher value
Procedure, shortened: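 Treat defined-mutant yeast with compound; measure growth; calculate inhibition relative to vehicle-treated cells.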

[3] = NCI Yeast Anticancer Drug Screen. Data for the mlh1 rad18 strain (AID 175); settings: S. cerevisiae mlh1 rad18 strain growth inhibition, stronger effect = higher value
Procedure, shortened: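 Test agents were incubated with a yeast strain of defined genotype (DNA damage repair defect). Inhibition of growth was derived by comparison with vehicle-exposed cultures.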

[4] = NCI Yeast Anticancer Drug Screen. Data for the rad18 strain (AID 177); settings: S. cerevisiae rad18 mutant growth inhibition, stronger effect = higher value
Procedure, shortened: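 A genetically defined yeast mutant impaired in DNA damage repair was treated with test compounds, then its growth was measured against cultures receiving vehicle alone.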

[5] = NCI Yeast Anticancer Drug Screen. Data for the rad52 strain (AID 147);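 note: 0% = growth of vehicle-treated control cultures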; settings: S. cerevisiae rad52 mutant growth inhibition, stronger effect = higher value
Procedure, shortened: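 Screen used a yeast mutant impaired in DNA repair. After compound exposure, growth was measured. Values reflect inhibition compared with vehicle-treated cells.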

[6] = NCI Yeast Anticancer Drug Screen. Data for the wt1 strain (AID 149);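 note: 0% = growth of vehicle-treated wt1 cultures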; settings: S. cerevisiae wt1 strain (SPY 50644) growth inhibition, stronger effect = higher value
Procedure, shortened: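 Readout: yeast growth inhibition, normalised to vehicle controls, in the wt1 strain exposed to test compounds.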

[7] = NCI Yeast Anticancer Drug Screen. Data for the rad50EPP+ strain (AID 151);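 note: 0% = growth of vehicle-treated control cultures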; settings: S. cerevisiae rad50 mutant strain, stronger effect = higher value
Procedure, shortened: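 Exposing the rad50EPP+ strain to each compound, growth was compared with vehicle-only cultures to give inhibition.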

[8] = NCI Yeast Anticancer Drug Screen. Data for the mgt1 strain (AID 153); settings: S. cerevisiae mgt1 mutant growth inhibition, stronger effect = higher value
Procedure, shortened: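 Genetically defined yeast (mgt1) treated with compound; inhibition of growth expressed against vehicle-treated controls.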

[9] = NCI Yeast Anticancer Drug Screen. Data for the rad50 strain (AID 155);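 note: 0% = growth of vehicle-only cultures of the same strain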; settings: S. cerevisiae rad50 strain growth inhibition, stronger effect = higher value
Procedure, shortened: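 Compounds were tested on a yeast strain with an engineered DNA damage repair alteration; the reported value is growth inhibition normalised to vehicle treatment.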

[10] = NCI Yeast Anticancer Drug Screen. Data for the mec2-1 strain (AID 157); settings: S. cerevisiae mec2-1 strain, stronger effect = higher value
Procedure, shortened: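 Readout is yeast growth inhibition, normalised to vehicle-treated controls, in the mec2-1 strain exposed to compound.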

[11] = NCI Yeast Anticancer Drug Screen. Data for the rad14 strain (AID 159);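 note: 0% = growth of vehicle-treated control cultures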; settings: S. cerevisiae rad14 strain growth inhibition, stronger effect = higher value
Procedure, shortened: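 Compound-treated yeast with a defined DNA-repair lesion; growth inhibition normalised to vehicle-treated cultures.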

[12] = NCI Yeast Anticancer Drug Screen. Data for the sgs1 mgt1 strain (AID 161);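 note: 0% = growth of cultures given vehicle only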; settings: S. cerevisiae sgs1 mgt1 strain, stronger effect = higher value
Procedure, shortened: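 Compounds are added to genetically altered yeast, and growth is compared with cultures given vehicle alone to give percent inhibition.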

[13] = NCI Yeast Anticancer Drug Screen. Data for the cln2 rad14 strain (AID 165);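 note: 0% = growth equal to vehicle treated cultures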; settings: S. cerevisiae cln2 rad14 strain, stronger effect = higher value
Procedure, shortened: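 Relative to vehicle controls, growth inhibition of compound-treated cln2 rad14 yeast was recorded.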

[14] = NCI Yeast Anticancer Drug Screen. Data for the bub3 strain (AID 167); settings: S. cerevisiae bub3 mutant strain, stronger effect = higher value
Procedure, shortened: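 Growth of a checkpoint-deficient yeast mutant is measured after compound exposure. Values represent inhibition relative to vehicle.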

[15] = NCI Yeast Anticancer Drug Screen. Data for the wt2 strain (AID 169);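 note: 0% = growth of vehicle-treated yeast cultures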; settings: S. cerevisiae wt2 strain growth inhibition, stronger effect = higher value
Procedure, shortened: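 Values express reduction in yeast growth under compound treatment, referenced to vehicle-treated cells.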

[16] = at 5.0 µM (retest, dose inferred, filed as 0.5)
[17] = at 50.0 µM (retest, dose inferred, filed as 5.0)

Measured: growth inhibition

CCCCC/C(=C(\C#N)C(=O)OCC)c1ccccc1
inactive: [1]; at 1.2 µM -2% | [1]; at 3.7 µM 1% | [1]; at 11.0 µM 5% | [1]; at 33.0 µM 10% | [1]; at 100.0 µM 18% | [2]; at 1.2 µM -1% | [2]; at 3.7 µM 2% | [2]; at 11.0 µM 2% | [2]; at 33.0 µM 8% | [2]; at 100.0 µM 17% | [3]; [16] -6% | [3]; [17] 64% | [3]; at 50.0 µM 44.4% | [4]; at 1.2 µM 1% | [4]; at 3.7 µM 3% | [4]; at 11.0 µM 2% | [4]; at 33.0 µM 8% | [4]; at 100.0 µM 14%

CN(C)CCNC(=O)c1cccc2c1Oc1c(cccc1[N+](=O)[O-])O2
active: [5]; at 100.0 µM 93% | [9]; at 33.0 µM 76% | [9]; [17] 72% | [9]; at 100.0 µM 95% | [14]; at 100.0 µM 74%
inactive: [5]; at 1.2 µM -20% | [5]; at 3.7 µM -21% | [5]; at 11.0 µM -12% | [5]; at 33.0 µM 59% | [6]; at 1.2 µM -13% | [6]; at 3.7 µM -20% | [6]; at 11.0 µM -14% | [6]; at 33.0 µM -12% | [6]; at 100.0 µM 29% | [7]; at 1.2 µM 0% | [7]; at 3.7 µM 9% | [7]; at 11.0 µM 3% | [7]; at 33.0 µM 26% | [7]; at 100.0 µM 68% | [8]; at 1.2 µM 9% | [8]; at 3.7 µM 17% | [8]; at 11.0 µM 16% | [8]; at 33.0 µM 30% | [8]; at 100.0 µM 60% | [9]; at 1.2 µM 6% | [9]; at 3.7 µM 10% | [9]; [16] 29% | [9]; at 11.0 µM 24% | [9]; at 50.0 µM 32.6% | [10]; at 1.2 µM -12% | [10]; at 3.7 µM -23% | [10]; [16] -7% | [10]; at 11.0 µM -20% | [10]; at 33.0 µM -9% | [10]; [17] 16% | [10]; at 50.0 µM 7.85% | [10]; at 100.0 µM 56% | [11]; at 1.2 µM -12% | [11]; at 3.7 µM -12% | [11]; at 11.0 µM -10% | [11]; at 33.0 µM -8% | [11]; at 100.0 µM 40% | [12]; [16] 11% | [12]; [17] 16% | [12]; at 50.0 µM 11.5% | [13]; [16] 47% | [13]; [17] 38% | [13]; at 50.0 µM 14.4% | [14]; at 1.2 µM 25% | [14]; at 3.7 µM 31% | [14]; [16] 20% | [14]; at 11.0 µM 13% | [14]; at 33.0 µM 26% | [14]; [17] 29% | [14]; at 50.0 µM 0.95% | [15]; at 1.2 µM -37% | [15]; at 3.7 µM -27% | [15]; at 11.0 µM -40% | [15]; at 33.0 µM -37% | [15]; at 100.0 µM 26% | [2]; at 1.2 µM -10% | [2]; at 3.7 µM 2% | [2]; at 11.0 µM -1% | [2]; at 33.0 µM 2% | [2]; at 100.0 µM 48% | [3]; [16] 15% | [3]; [17] 29% | [3]; at 50.0 µM 18.4% | [4]; at 1.2 µM -3% | [4]; at 3.7 µM 0% | [4]; at 11.0 µM -5% | [4]; at 33.0 µM 13% | [4]; at 100.0 µM 69%

c1ccc2cc(NCNc3ccc4ccccc4c3)ccc2c1
active: [9]; [17] 75% | [9]; at 50.0 µM 95.8% | [12]; at 50.0 µM 95.3% | [13]; at 50.0 µM 76.9% | [14]; [17] 76% | [14]; at 50.0 µM 94.8% | [3]; at 50.0 µM 94.9%
inactive: [5]; at 1.2 µM -3% | [5]; at 3.7 µM -6% | [5]; at 11.0 µM -9% | [5]; at 33.0 µM 1% | [5]; at 100.0 µM 24% | [6]; at 1.2 µM 2% | [6]; at 3.7 µM 3% | [6]; at 11.0 µM 6% | [6]; at 33.0 µM 11% | [6]; at 100.0 µM 16% | [7]; at 1.2 µM 0% | [7]; at 3.7 µM 6% | [7]; at 11.0 µM 11% | [7]; at 33.0 µM 26% | [7]; at 100.0 µM 42% | [8]; at 1.2 µM 1% | [8]; at 3.7 µM 0% | [8]; at 11.0 µM 3% | [8]; at 33.0 µM 8% | [8]; at 100.0 µM 12% | [9]; at 1.2 µM 1% | [9]; at 3.7 µM -5% | [9]; [16] -9% | [9]; at 11.0 µM 5% | [9]; at 33.0 µM 0% | [9]; at 100.0 µM 22% | [10]; at 1.2 µM 0% | [10]; at 3.7 µM 1% | [10]; [16] 8% | [10]; at 11.0 µM 3% | [10]; at 33.0 µM 14% | [10]; [17] 46% | [10]; at 50.0 µM 69.8% | [10]; at 100.0 µM 27% | [11]; at 1.2 µM 1% | [11]; at 3.7 µM 1% | [11]; at 11.0 µM 0% | [11]; at 33.0 µM -13% | [11]; at 100.0 µM 16% | [12]; [16] 0% | [12]; [17] 46% | [13]; [16] -17% | [13]; [17] -22% | [14]; at 1.2 µM 0% | [14]; at 3.7 µM 6% | [14]; [16] 18% | [14]; at 11.0 µM -22% | [14]; at 33.0 µM 51% | [14]; at 100.0 µM 55% | [1]; at 1.2 µM 3% | [1]; at 3.7 µM 3% | [1]; at 11.0 µM 4% | [1]; at 33.0 µM -22% | [1]; at 100.0 µM 15% | [2]; at 1.2 µM 3% | [2]; at 3.7 µM 0% | [2]; at 11.0 µM 1% | [2]; at 33.0 µM 8% | [2]; at 100.0 µM 27% | [3]; [16] 12% | [3]; [17] 65% | [4]; at 1.2 µM -5% | [4]; at 3.7 µM -2% | [4]; at 11.0 µM -19% | [4]; at 33.0 µM -9% | [4]; at 100.0 µM 3%
